Test [1] can be described thus: Nuclear factor erythroid 2-related factor 2/antioxidant responsive element (Nrf2/ARE) small molecule agonists: luciferase reporter gene qHTS assay in human keratinocytes (AID 1919969). Further: nearly all actives have a fitted effect of over 35% in size. Further: potency means the concentration at half of the fitted maximal effect. Background: In a reporter assay the amount or activity of a reporter protein is the signal.
For test [2], the target named is Gonadotropin-releasing hormone receptor (Homo sapiens) (UniProt P30968). The test can be described thus: Human gonadotropin-releasing hormone receptor (GnRHR) small molecule agonists, calcium flux assay in GnRHR-HEK293 cells (AID 1920063). Further: nearly all actives have a fitted effect of over 35% in size. The essentials: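 Compounds dissolved in DMSO are pin-transferred onto dye-loaded GnRHR-HEK293 cells, which were seeded 18 h before at 37 C/5% CO2. Calcium signal is read as fluorescence intensity at 1 s intervals for 3 min.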
Chain of Gonadotropin-releasing hormone receptor (Homo sapiens) (P30968 whole entry, looked up): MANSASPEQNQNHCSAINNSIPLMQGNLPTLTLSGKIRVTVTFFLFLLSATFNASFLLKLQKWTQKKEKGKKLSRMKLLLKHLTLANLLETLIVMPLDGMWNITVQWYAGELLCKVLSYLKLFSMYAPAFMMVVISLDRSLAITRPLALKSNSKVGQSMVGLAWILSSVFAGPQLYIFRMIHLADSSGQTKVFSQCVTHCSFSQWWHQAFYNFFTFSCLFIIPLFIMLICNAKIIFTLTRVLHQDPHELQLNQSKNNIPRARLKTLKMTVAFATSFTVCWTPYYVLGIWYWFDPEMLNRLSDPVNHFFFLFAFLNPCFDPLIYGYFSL

Test [3] addresses KiSS-1 receptor (Homo sapiens) (UniProt Q969F8). The test can be described thus: Human kisspeptin (KISS1R) small molecule agonists, calcium flux assay in KISS1R-HEK293 cells (AID 1920064; active means well fitted activation curve with a large enough effect in the repeat runs). A digest of the protocol:
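Cell line: HEK293, stable human KISS1R. Dye loading 1 h at 37 C after 18 h culture. Read: kinetic fluorescence, 480/540 nm, 3 min at 1 s intervals.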

A short description of test [4]: G protein-coupled receptor (GPCR) small molecule agonists, calcium flux assay: HEK293 wild type cell line counter screen (AID 1920065). A digest of the protocol:
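Tox21 10K compounds, 15 concentrations each in triplicate, pin-transferred in DMSO onto dye-loaded cells; kinetic read at 480/540 nm for 3 min, 1 s intervals.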

Test [5] is described as follows: p53 small molecule agonists, cell-based qHTS assay with human liver microsomes (AID 1963577).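 Further: p53 response element beta-lactamase reporter cells with liver microsomes plus NADPH.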 A digest of the protocol: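 Reporter activation was measured by LiveBLAzer fluorescence intensity in p53RE-bla cells, which had been exposed to compounds for 16 h at 37 C alongside 0.5 mg/mL human liver microsomes and 0.5 mg/mL NADPH (final concentrations).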
The nature of test [6]: p53 small molecule agonists, cell-based qHTS assay with human liver microsomes: qHTS cell viability counter screen (AID 1963579). Further: nearly all actives have a fitted effect of over 45% in size. A digest of the protocol: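 HLM-supplemented (0.5 mg/mL final) and NADPH-supplemented (0.5 mg/mL final) p53RE-bla cultures, 4,000 cells per well, were dosed with compounds in DMSO for 16 h at 37 C; luminescent ATP detection (CellTiter-Glo, 30 min, room temperature) quantified surviving cells.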

Test [7] can be described thus: p53 small molecule agonists, cell-based qHTS assay with rat liver microsomes: qHTS cell viability counter screen (AID 1963580). Further: nearly all actives have a fitted effect of over 45% in size. A digest of the protocol: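 Counter screen for cytotoxicity under metabolic activation: rat liver microsomes and NADPH, 0.5 mg/mL final each, added with compounds to p53RE-bla HCT-116 cells; 16 h at 37 C, then ATP luminescence read.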
For orientation: Quantitative high-throughput screening tests each substance at several concentrations.

Test [8] can be described thus: p53 small molecule agonists, cell-based qHTS assay: qHTS cell viability counter screen (AID 1963581). Further: nearly all actives have a fitted effect of over 45% in size. A digest of the protocol:
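ATP content measured by luminescence in HCT-116 p53RE-bla cells treated 16 h at 37 C, same wells as the reporter screen.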

Test [9] is described as follows: p53 small molecule agonists, cell-based qHTS assay (AID 1963582; active means well fitted activation curve with a large enough effect in the signal ratio in the repeat runs, not every such curve was filed as active; the % refers to the signal ratio). The essentials: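 16 h compound exposure (37 C) of p53 response element–bla cells, preceded by 5 h recovery at 37 C/5% CO2; read-out via LiveBLAzer B/G FRET substrate, 2 h RT, fluorescence intensity.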
Test [10] addresses 5-hydroxytryptamine receptor 2A (Homo sapiens) (UniProt P28223). The test can be described thus: 5-hydroxytryptamine receptor 2A (HTR2A) small molecule antagonists, cell-based qHTS assay (AID 1963586). Further: nearly all actives have a fitted effect of over 45% in size. The essentials: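 CHO cells stably expressing human HTR2A were plated for 18 h at 37 C, then loaded with calcium dye for 1 h. Compounds were preincubated 5 min at room temperature before DOI (4 nM solution) was added. Kinetic fluorescence was read for 3 min.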

Test [11] shares this target. The test can be described thus: 5-hydroxytryptamine receptor 2A (HTR2A) small molecule agonists, cell-based qHTS assay (AID 1963587). Further: nearly all actives have a fitted effect of over 30% in size. A digest of the protocol: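 HTR2A-CHO cells, plated 18 h at 37 C/5% CO2, dye-loaded 1 h at 37 C; compounds in DMSO added by pin tool (agonist mode). Intracellular calcium flux read as kinetic fluorescence on FDSS over 2 min at 1 s intervals.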

The target of test [12] is Muscarinic acetylcholine receptor M1 (Homo sapiens) (UniProt P11229). The test can be described thus: Cholinergic receptor muscarinic 1 (CHRM1) small molecule antagonists, cell-based qHTS assay (AID 1963588). Further: nearly all actives have a fitted effect of over 40% in size. A digest of the protocol: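 Compounds were tested at 15 concentrations in three independent runs. Dye-loaded CHRM1-CHO cells were exposed 5 min at room temperature before stimulation by acetylcholine added at 50nM. Intracellular calcium was read kinetically on FDSS for 3 min.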
Chain of Muscarinic acetylcholine receptor M1 (Homo sapiens) (P11229 whole entry, looked up): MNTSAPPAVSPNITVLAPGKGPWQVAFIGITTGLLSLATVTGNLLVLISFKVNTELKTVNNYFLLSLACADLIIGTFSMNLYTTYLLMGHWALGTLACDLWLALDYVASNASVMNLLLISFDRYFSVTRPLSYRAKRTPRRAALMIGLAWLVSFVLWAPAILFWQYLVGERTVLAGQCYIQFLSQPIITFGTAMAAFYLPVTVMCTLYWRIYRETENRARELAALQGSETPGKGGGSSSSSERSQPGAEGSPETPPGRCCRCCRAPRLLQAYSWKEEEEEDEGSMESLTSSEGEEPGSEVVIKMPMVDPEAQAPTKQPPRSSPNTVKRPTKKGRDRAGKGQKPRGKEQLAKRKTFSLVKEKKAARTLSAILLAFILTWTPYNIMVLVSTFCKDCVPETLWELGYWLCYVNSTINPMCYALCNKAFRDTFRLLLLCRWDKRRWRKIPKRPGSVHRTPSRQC

Test [13] has the same target. The test can be described thus: Cholinergic receptor muscarinic 1 (CHRM1) small molecule agonists, cell-based qHTS assay (AID 1963589). Further: nearly all actives have a fitted effect of over 35% in size. The essentials:
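Homogeneous fluorescence calcium flux, agonist mode. Human M1-expressing CHO cells; compound dosed at 15 concentrations, three independent runs; signal sampled every 1 sec.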

Test [14] can be described thus: cAMP Responsive Elements (CRE) small molecule agonists, cell-based qHTS assay (AID 1963590). A digest of the protocol: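 HEK 293T cells stably bearing CRE-bla were plated at 2,000 cells per well and rested 18 h. Compounds, positive controls or DMSO were added for 3 h at 37 C. LiveBLAzer B/G substrate was then loaded for 2 h at room temperature.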
A short description of test [15]: cAMP Responsive Elements (CRE) small molecule antagonists, cell-based qHTS assay (AID 1963591; active means well fitted inhibition curve with a large enough effect in the signal ratio in the repeat runs, not every such curve was filed as active; the % refers to the signal ratio; further: potency means the concentration at half of the fitted maximal effect). A digest of the protocol: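 First, CRE-bla HEK293T cells settled 18 h at 37 C. Next, compound and 0.25 uM final NKH477 were applied for 3 h. Last, LiveBLAzer B/G substrate was loaded for 2 h at room temperature.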
The target of test [16] is Beta-2 adrenergic receptor (Homo sapiens) (UniProt P07550). The test can be described thus: Adrenergic beta2 receptor (ADRB2) small molecule antagonists, cell-based qHTS assay (AID 1963592). Further: series mostly up to about 92 µM; nearly all actives have a fitted effect of over 50% in size. A digest of the protocol: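 Assay format: CHO-ADRB2 cells, 18-20hr seeding at 37C/5% CO2, then compound plus 1nM isoproterenol agonist mix for 0.5hr RT. Homogeneous time-resolved fluorescence cAMP detection after 1hr, expressed as 665/615 nm ratio.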
Chain of Beta-2 adrenergic receptor (Homo sapiens) (P07550 whole entry, looked up): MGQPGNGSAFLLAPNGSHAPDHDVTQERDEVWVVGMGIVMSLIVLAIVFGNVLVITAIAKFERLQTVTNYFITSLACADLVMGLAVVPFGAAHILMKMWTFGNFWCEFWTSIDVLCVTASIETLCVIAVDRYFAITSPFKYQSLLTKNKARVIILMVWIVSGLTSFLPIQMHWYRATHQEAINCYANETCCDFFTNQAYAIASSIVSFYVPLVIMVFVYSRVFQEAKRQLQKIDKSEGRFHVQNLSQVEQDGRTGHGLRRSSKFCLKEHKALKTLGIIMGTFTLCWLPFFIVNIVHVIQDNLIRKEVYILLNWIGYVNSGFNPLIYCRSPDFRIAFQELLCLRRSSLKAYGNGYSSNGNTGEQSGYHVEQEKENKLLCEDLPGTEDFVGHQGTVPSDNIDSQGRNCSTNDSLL

The target is the same in test [17]. The test can be described thus: Adrenergic beta2 receptor (ADRB2) small molecule agonists, cell-based qHTS assay (AID 1963593).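 Further: CHO cells stably overexpressing human ADRB2.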 The essentials: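 CHO cells stably over-expressing ADRB2 were plated overnight at 37C, then dosed with compounds plus a stimulation mix containing 100uM IBMX and 25uM Ro-20-1724 for 0.5hr at room temperature. cAMP was measured by HTRF competition, 1hr.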

For test [18], the target named is D(2) dopamine receptor (Homo sapiens) (UniProt P14416). The test can be described thus: Dopamine D2 receptor (DRD2) small molecule agonists, cell-based qHTS assay (AID 1963594). Further: nearly all actives have a fitted effect of over 35% in size. The essentials: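 HEK293 cells stably expressing DRD2 were cultured 24 h at 37 C, then given Ro20-1724 (0.1 mM final) and compounds for 10 min at room temperature. NKH477 (200nM) was then added for 30 min. cAMP was read by HTRF.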
Chain of D(2) dopamine receptor (Homo sapiens) (P14416 whole entry, looked up): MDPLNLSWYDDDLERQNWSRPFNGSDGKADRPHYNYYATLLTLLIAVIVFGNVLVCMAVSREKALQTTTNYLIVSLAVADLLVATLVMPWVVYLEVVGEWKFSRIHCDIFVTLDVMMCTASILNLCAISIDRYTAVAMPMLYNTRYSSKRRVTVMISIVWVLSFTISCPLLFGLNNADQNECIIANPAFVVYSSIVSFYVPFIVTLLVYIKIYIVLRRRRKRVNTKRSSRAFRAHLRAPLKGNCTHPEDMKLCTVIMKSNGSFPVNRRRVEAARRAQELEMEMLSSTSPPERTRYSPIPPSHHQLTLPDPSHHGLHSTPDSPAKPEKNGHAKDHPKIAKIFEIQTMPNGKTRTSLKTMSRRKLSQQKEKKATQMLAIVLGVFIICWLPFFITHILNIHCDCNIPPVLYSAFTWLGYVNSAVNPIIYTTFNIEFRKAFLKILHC

For test [19] the target is unchanged. The test can be described thus: Dopamine D2 receptor (DRD2) small molecule antagonists, cell-based qHTS assay (AID 1963595; active means well fitted inhibition curve with a large enough effect in the signal ratio in the repeat runs, with a control signal flat; the % refers to the signal ratio). The essentials: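 Cells were plated and grown for 24 h at 37 °C. Ro20-1724 (0.1 mM final) went in first, then compound for 10 min. NKH477 (200 nM) with quinpirole (12 nM) followed for 30 min at RT, then HTRF detection reagents for 1 h.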

The nature of test [20]: p53 small molecule agonists, cell-based qHTS assay with rat liver microsomes (AID 1963578). A digest of the protocol: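 Compound in DMSO added to p53RE-bla cells 5 h post-plating; rat microsomes/NADPH 0.5 mg/mL final; 16 h, 37 C; LiveBLAzer 2 h RT.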

Each structure is given as a SMILES string. Values joined by “and” are separate entries in the source; they are usually repeats but may differ in a detail not shown here. Equal entries are not always repeated. Inconclusive results are not listed. Active and inactive are the calls of the source. Unless noted, the call rests on the fitted dose curve.

Chain of 5-hydroxytryptamine receptor 2A (Homo sapiens) (P28223 whole entry, looked up): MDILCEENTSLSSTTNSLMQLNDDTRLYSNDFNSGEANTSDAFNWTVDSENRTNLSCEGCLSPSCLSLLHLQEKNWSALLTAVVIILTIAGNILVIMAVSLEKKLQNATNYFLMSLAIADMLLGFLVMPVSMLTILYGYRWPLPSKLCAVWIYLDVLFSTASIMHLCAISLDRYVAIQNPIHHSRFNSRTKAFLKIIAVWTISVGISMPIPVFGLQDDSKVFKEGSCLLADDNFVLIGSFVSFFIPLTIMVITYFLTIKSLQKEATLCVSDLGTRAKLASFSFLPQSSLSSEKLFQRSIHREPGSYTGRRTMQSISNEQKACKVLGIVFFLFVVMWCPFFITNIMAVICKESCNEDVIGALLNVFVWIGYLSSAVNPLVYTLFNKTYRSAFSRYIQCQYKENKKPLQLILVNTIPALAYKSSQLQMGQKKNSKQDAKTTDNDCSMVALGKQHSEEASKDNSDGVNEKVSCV
Chain of KiSS-1 receptor (Homo sapiens) (Q969F8 whole entry, looked up): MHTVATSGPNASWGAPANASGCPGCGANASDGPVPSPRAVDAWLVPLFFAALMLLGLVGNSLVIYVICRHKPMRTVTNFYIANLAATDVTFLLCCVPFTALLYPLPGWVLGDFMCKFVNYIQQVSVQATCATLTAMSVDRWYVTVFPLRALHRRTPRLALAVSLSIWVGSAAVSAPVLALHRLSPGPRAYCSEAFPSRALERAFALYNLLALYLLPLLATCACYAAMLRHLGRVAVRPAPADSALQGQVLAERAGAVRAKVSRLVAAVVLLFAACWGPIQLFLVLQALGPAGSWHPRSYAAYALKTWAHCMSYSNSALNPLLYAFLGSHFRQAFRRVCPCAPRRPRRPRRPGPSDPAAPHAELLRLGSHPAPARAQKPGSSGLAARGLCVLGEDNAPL

On to `CC(=O)c1cc(C(C)(C)C)cc2c1CCC2(C)C`, for which the Potency entry in test [1], in test [2], in test [3], in test [4], in test [5] and in test [6] was “inactive” throughout. The Potency entry in test [7], in [8], in test [9], in test [10], in [11] and in test [12] was “inactive” throughout. Further, the Potency entry in [13], in test [14], in test [15], in test [16], in test [17] and in test [18] was “inactive” throughout. Also, the Potency entry in test [19] is “inactive”.

Consider `C=C(C)CN(CC)c1c([N+](=O)[O-])cc(C(F)(F)F)cc1[N+](=O)[O-]`, for which, in test [1], the Potency was 54.5 µM (active). The Potency result in [2], in test [3], in test [4], in test [5], in test [6] and in test [7] was “inactive” in each case. Also, the Potency result in [8], in test [9], in test [10], in test [11], in test [12] and in test [13] was “inactive” throughout. The Potency result in test [14], in test [15], in [16], in test [18] and in test [19] was “inactive” throughout.

On to `Cc1cc(C)cc(OP(=O)(Oc2cc(C)cc(C)c2)Oc2cc(C)cc(C)c2)c1`, for which the Potency result in test [1], in [2], in test [3], in test [4], in test [5] and in test [6] was “inactive” each time. The Potency result in test [7], in test [8], in test [9], in [10], in [11] and in test [12] was “inactive” throughout. The Potency result in [13], in test [14], in [16], in test [18] and in test [19] was “inactive” throughout.

`C[C@@H]1C[C@@H]([C@H](O)CC2CC(=O)NC(=O)C2)C(=O)[C@@H](C)C1`: the Potency result in test [1], in [2], in test [3], in test [4], in test [20] and in [6] was “inactive” in each case. Further, the Potency result in [7], in [8], in test [9], in test [14], in test [16] and in test [18] was “inactive” each time. For the same compound, the Potency result in [19] was “inactive”. The Potency in test [15] was 8.58 µM (active) and 8.3 µM (active) and 2.66 µM (active).

Turning to `CCOC(=O)COc1cc(-c2nn(C)c(OC(F)F)c2Cl)c(F)cc1Cl`, the Potency entry in [1], in test [2], in test [3], in [4], in [20] and in test [7] was “inactive” each time. In addition, the Potency result in test [10], in test [11], in test [13], in test [16] and in test [19] was “inactive” each time.

As for `O=c1ssc(Cl)c1Cl`, the Potency in test [1] is 24.3 µM (active). Further, the Potency entry in test [2], in [3], in [4], in [5], in test [20] and in test [7] was “inactive” throughout. Further, the Potency result in [9], in test [10], in test [11], in test [12], in [13] and in test [14] was “inactive” in each case. Besides, the Potency entry in test [15], in test [16], in [17], in [18] and in test [19] was “inactive” each time.

With `Nc1ccc(Cl)cc1C(=O)c1ccccc1`, the Potency result in [1], in test [2], in test [3], in test [4], in [20] and in test [12] was “inactive” throughout. Further, the Potency entry in test [13], in test [15], in test [16], in [18] and in [19] was “inactive” each time.

As for `O=[N+]([O-])c1ccc(O)c([N+](=O)[O-])c1`, the Potency entry in test [1], in test [2], in test [3], in test [4], in test [20] and in test [6] was “inactive” throughout. The Potency result in test [7], in test [8], in test [9], in [10], in test [11] and in test [12] was “inactive” in each case. The Potency result in test [13], in [16] and in [18] was “inactive” in each case.

Source of the values: PubChem BioAssay (Tox21).
